Among the data in PubChem BioAssay (NCI) are growth inhibition values, retold here.

The nature of experiment [1]: NCI Yeast Anticancer Drug Screen. Data for the rad50 strain (AID 155).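 Also: 0% = growth of vehicle-only cultures of the same strain.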 As to conditions: S. cerevisiae rad50 strain growth inhibition, stronger effect = higher value. A digest of the protocol: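 Cells are treated with compound, grown, and their growth is then scored against vehicle-only cultures of the same repair-deficient yeast strain.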
Experiment [2] in a line: NCI Yeast Anticancer Drug Screen. Data for the mec2-1 strain (AID 157). Conditions: S. cerevisiae mec2-1 strain, stronger effect = higher value. A digest of the protocol: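 Compounds were applied to mec2-1 yeast cells. Their growth was then compared with that of vehicle-treated cultures to give growth inhibition.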
The nature of experiment [3]: NCI Yeast Anticancer Drug Screen. Data for the sgs1 mgt1 strain (AID 161).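 Also: 0% = growth of cultures given vehicle only.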 Conditions: S. cerevisiae sgs1 mgt1 strain, stronger effect = higher value. Summed up:
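This yeast growth screen uses a strain with defined DNA-repair lesions; compound-treated growth is compared with vehicle-treated growth.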

Experiment [4] is described as follows: NCI Yeast Anticancer Drug Screen. Data for the cln2 rad14 strain (AID 165).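 Also: 0% = growth equal to vehicle treated cultures.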 As to conditions: S. cerevisiae cln2 rad14 strain, stronger effect = higher value. Summed up: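 Strain: cln2 rad14 yeast, altered in cell cycle control and DNA damage repair. Read-out: growth inhibition vs vehicle.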
Experiment [5] in a line: NCI Yeast Anticancer Drug Screen. Data for the bub3 strain (AID 167). Conditions: S. cerevisiae bub3 mutant strain, stronger effect = higher value. A digest of the protocol:
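Part of a panel of yeast mutants defective in DNA damage repair or cell cycle regulation. Each strain is grown with compound, and inhibition is calculated relative to solvent-treated cultures.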

A short description of experiment [6]: NCI Yeast Anticancer Drug Screen. Data for the mlh1 rad18 strain (AID 175). As to conditions: S. cerevisiae mlh1 rad18 strain growth inhibition, stronger effect = higher value. A digest of the protocol: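 A repair-deficient yeast strain is exposed to test compound, and growth is scored relative to vehicle-treated controls.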
The mark [7] stands for this setting: at 5.0 µM (retest, dose inferred, filed as 0.5).
Where [8] appears, read: at 50.0 µM (retest, dose inferred, filed as 5.0).

Compounds without any hit were thinned out: in the full panel of roughly 79,000, 15% have a hit. A number with no mark means an inactive call. Activity calls are given as the source filed them. Rule as the data show it: active = growth inhibition above about 70%; inactive = the rest.

For the compound `FC(F)(F)c1[nH]nc(-c2cccs2)c1N=NN1CCOCC1`, the growth inhibition in experiment [1] (setting [7]) was 98% (active); in experiment [1] (setting [8]), 98% (active); in experiment [1] (at 50.0 µM) it was 98% (active); in experiment [2] (setting [7]), 100% (active); in experiment [2] (setting [8]), 99% (active); in experiment [2] (at 50.0 µM) it was 99.2% (active). In addition, the growth inhibition in experiment [3] (setting [7]) is 100% (active); in experiment [3] (setting [8]) it was 99% (active); in experiment [3] (at 50.0 µM) it was 97.2% (active); in experiment [4] (setting [7]), 99% (active); in experiment [4] (setting [8]), 99% (active); in experiment [4] (at 50.0 µM), 98.6% (active). In addition, the growth inhibition in experiment [5] (setting [7]) is 100% (active); in experiment [5] (setting [8]) it was 99% (active); in experiment [5] (at 50.0 µM) it was 98.6% (active); in experiment [6] (setting [7]), 100% (active); in experiment [6] (setting [8]) it was 99% (active); in experiment [6] (at 50.0 µM) it was 98% (active).

For the compound `COc1ccc(-c2c(CO)cc(OC)c(OC)c2OC)c(CO)c1`, the growth inhibition in experiment [1] (setting [7]) is -1%; in experiment [1] (setting [8]), 6%; in experiment [1] (at 50.0 µM), 93.5% (active); in experiment [2] (setting [7]), -9%; in experiment [2] (setting [8]), 21%; in experiment [2] (at 50.0 µM), 98.8% (active). The growth inhibition in experiment [3] (setting [7]) was -5%; in experiment [3] (setting [8]), 22%; in experiment [3] (at 50.0 µM), 64.5%; in experiment [4] (setting [7]), -2%; in experiment [4] (setting [8]), 10%; in experiment [4] (at 50.0 µM) it was 98% (active). Moreover, the growth inhibition is 1% in experiment [5] (setting [7]); 43% in experiment [5] (setting [8]); 98.7% (active) in experiment [5] (at 50.0 µM); 13% in experiment [6] (setting [7]); 41% in experiment [6] (setting [8]); 99% (active) in experiment [6] (at 50.0 µM).

Consider `N#Cc1ccccc1NC1OCC(O)C(O)C1O` (configuration not stated), for which the growth inhibition is -149% in experiment [1] (setting [7]); -139% in experiment [1] (setting [8]); 0.45% in experiment [1] (at 50.0 µM); -45% in experiment [2] (setting [7]); -45% in experiment [2] (setting [8]); -3.35% in experiment [2] (at 50.0 µM). Further, the growth inhibition is -61% in experiment [3] (setting [7]); -79% in experiment [3] (setting [8]); 10.6% in experiment [3] (at 50.0 µM); -58% in experiment [4] (setting [7]); -53% in experiment [4] (setting [8]); 16.1% in experiment [4] (at 50.0 µM). The growth inhibition in experiment [5] (setting [7]) was -67%; in experiment [5] (setting [8]) it was -74%; in experiment [5] (at 50.0 µM), 7.2%; in experiment [6] (setting [7]) it was -145%; in experiment [6] (setting [8]) it was -105%; in experiment [6] (at 50.0 µM) it was -3.35%.

With `COc1ccc(C(=O)c2ccc([N+](=O)[O-])cc2)cc1`, the growth inhibition was -1% in experiment [1] (setting [7]); -19% in experiment [1] (setting [8]); -4.55% in experiment [1] (at 50.0 µM); 7% in experiment [2] (setting [7]); -9% in experiment [2] (setting [8]); -12.2% in experiment [2] (at 50.0 µM). The growth inhibition in experiment [3] (setting [7]) was 3%; in experiment [3] (setting [8]), 0%; in experiment [3] (at 50.0 µM) it was -3.8%; in experiment [4] (setting [7]), -15%; in experiment [4] (setting [8]) it was -47%; in experiment [4] (at 50.0 µM), 53.4%. The growth inhibition in experiment [5] (setting [7]) was 9%; in experiment [5] (setting [8]) it was -17%; in experiment [5] (at 50.0 µM) it was 17.5%; in experiment [6] (setting [7]) it was 13%; in experiment [6] (setting [8]), 0%; in experiment [6] (at 50.0 µM), -21.6%.

On to `O=NNc1ccc2cc3ccc(NN=O)cc3nc2c1`, for which the growth inhibition in experiment [1] (setting [7]) is 16%; in experiment [1] (setting [8]), 25%; in experiment [1] (at 50.0 µM) it was 43.2%; in experiment [2] (setting [7]) it was 6%; in experiment [2] (setting [8]), 26%; in experiment [2] (at 50.0 µM), -11.1%. Further, the growth inhibition in experiment [3] (setting [7]) is 7%; in experiment [3] (setting [8]) it was 24%; in experiment [3] (at 50.0 µM) it was 52.5%; in experiment [4] (setting [7]), 11%; in experiment [4] (setting [8]), 24%; in experiment [4] (at 50.0 µM) it was 27.7%. The growth inhibition in experiment [5] (setting [7]) was 9%; in experiment [5] (setting [8]) it was 14%; in experiment [5] (at 50.0 µM) it was 34.6%; in experiment [6] (setting [7]), 15%; in experiment [6] (setting [8]), 31%; in experiment [6] (at 50.0 µM) it was 52.7%.

On to `CSC(=S)/C(=C/Nc1ncccn1)c1ccccc1`, for which the growth inhibition is 5% in experiment [1] (setting [7]); 97% (active) in experiment [1] (setting [8]); 94.8% (active) in experiment [1] (at 50.0 µM); 3% in experiment [2] (setting [7]); 99% (active) in experiment [2] (setting [8]); 93.5% (active) in experiment [2] (at 50.0 µM). Moreover, the growth inhibition is -3% in experiment [3] (setting [7]); 94% (active) in experiment [3] (setting [8]); 79% (active) in experiment [3] (at 50.0 µM); 1% in experiment [4] (setting [7]); 62% in experiment [4] (setting [8]); 95% (active) in experiment [4] (at 50.0 µM). Moreover, the growth inhibition in experiment [5] (setting [7]) is -3%; in experiment [5] (setting [8]), 94% (active); in experiment [5] (at 50.0 µM), 91.8% (active); in experiment [6] (setting [7]), 7%; in experiment [6] (setting [8]), 97% (active); in experiment [6] (at 50.0 µM), 94.5% (active).

For the compound `CCCCOC(=O)c1cnc[nH]c1=O`, the growth inhibition in experiment [1] (setting [7]) is 3%; in experiment [1] (setting [8]) it was 17%; in experiment [1] (at 50.0 µM), 0.5%; in experiment [2] (setting [7]), 2%; in experiment [2] (setting [8]), 3%; in experiment [2] (at 50.0 µM), -2.65%. Besides, the growth inhibition in experiment [3] (setting [7]) was 0%; in experiment [3] (setting [8]), 8%; in experiment [3] (at 50.0 µM), 8.15%; in experiment [4] (setting [7]), 4%; in experiment [4] (setting [8]), 3%; in experiment [4] (at 50.0 µM) it was 10.4%. The growth inhibition in experiment [5] (setting [7]) is -5%; in experiment [5] (setting [8]), 14%; in experiment [5] (at 50.0 µM), 3.55%; in experiment [6] (setting [7]), 24%; in experiment [6] (setting [8]) it was 12%; in experiment [6] (at 50.0 µM), 8.65%.

Regarding `CCCCCCCCCC1OCC(O)CO1` (configuration not stated) (tested in a mixture with another compound), the growth inhibition in experiment [1] (setting [7]) was 7%; in experiment [1] (setting [8]), 66%; in experiment [1] (at 50.0 µM), 99% (active); in experiment [2] (setting [7]), 9%; in experiment [2] (setting [8]) it was 79% (active); in experiment [2] (at 50.0 µM), 96.1% (active). Moreover, the growth inhibition in experiment [3] (setting [7]) is 10%; in experiment [3] (setting [8]), 96% (active); in experiment [3] (at 50.0 µM) it was 98.7% (active); in experiment [4] (setting [7]) it was 3%; in experiment [4] (setting [8]), 90% (active); in experiment [4] (at 50.0 µM) it was 86.4% (active). Further, the growth inhibition in experiment [5] (setting [7]) was 8%; in experiment [5] (setting [8]), 87% (active); in experiment [5] (at 50.0 µM), 89.3% (active); in experiment [6] (setting [7]), 12%; in experiment [6] (setting [8]), 98% (active); in experiment [6] (at 50.0 µM) it was 99.5% (active).

Take `CN(C)c1ccc(C2(Cl)c3ccccc3N(Cc3ccccc3)c3ccccc32)cc1`: the growth inhibition in experiment [1] (setting [7]) was 99% (active); in experiment [1] (setting [8]) it was 94% (active); in experiment [1] (at 50.0 µM), 96.5% (active); in experiment [2] (setting [7]), 99% (active); in experiment [2] (setting [8]), 95% (active); in experiment [2] (at 50.0 µM), 97.2% (active). In addition, the growth inhibition in experiment [3] (setting [7]) is 99% (active); in experiment [3] (setting [8]), 95% (active); in experiment [3] (at 50.0 µM), 96% (active); in experiment [4] (setting [7]) it was 99% (active); in experiment [4] (setting [8]), 93% (active); in experiment [4] (at 50.0 µM) it was 93.2% (active). The growth inhibition in experiment [5] (setting [7]) was 99% (active); in experiment [5] (setting [8]), 94% (active); in experiment [5] (at 50.0 µM), 96.4% (active); in experiment [6] (setting [7]), 99% (active); in experiment [6] (setting [8]), 94% (active); in experiment [6] (at 50.0 µM), 96.3% (active).
